Where “and” joins values, the source holds several entries; their conditions need not be identical. Equal values may be shown once. Calls of active or inactive are those of the source.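 How the source made its calls: active means compounds whose GFP signal falls below 65% of the DMSO control level; inconclusive means fewer than 70 yeast cells counted in the well; inactive means the rest.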
assay: TOR branch reporter RPL19A-GFP response – cell-based, S. cerevisiae, third cherry pick, flow cytometry, confirmation (AID 504336);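 further: median GFP fluorescence of all gated yeast cells by flow cytometry; ratio of well median fluorescence to plate mean of DMSO wells with DMSO = 100%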; settings: S. cerevisiae RPL19A-GFP strain, 3 h, at 10 µM, hits give low values

GFP response relative to DMSO, inactive:
OCc1ccnc2c(O)cccc12 99.1%
Cc1nc(Nc2ccc(Br)cc2Br)c([N+](=O)[O-])c(=O)[nH]1 100%
CCN(CC)c1ncnc2ccc(Br)cc12 98%
O=C(N/N=C/c1ccccc1F)c1cccc2ccccc12 100%
O=C(Nc1cccc(Cl)c1)ON=C1c2ccccc2-c2ccccc21 102%
O=C(N/N=C/c1ccccc1)c1cccc2ccccc12 98.3%
COc1ccc(OC)c2c(C)cc(C)nc12 98.5%
Cc1nc(Nc2ccc(Cl)cc2)c(C#N)c(=O)[nH]1 102%
Nc1c(O)ccc2c1C(=O)c1ccccc1C2=O 102%
O=C(Nc1ccccc1)O/N=C1\CCCCC1c1ccc([N+](=O)[O-])cc1[N+](=O)[O-] (centres undefined) 96.5%
O=C(/C=C/Nc1cccc(O)c1)c1ccccc1 98.8%
Nc1cc(C(=O)O)c(N)c2c1C(=O)c1ccccc1C2=O 98.5%
CNc1nc(N)c([N+](=O)[O-])c(Nc2ccccc2OC)n1 103%
Cc1ccc2c(C)ccc(O)c2n1 103%
CC1=CN2C(=N)/C(=C/c3ccco3)C(=O)N=C2S1 106%
C=CCNc1nc(N)c([N+](=O)[O-])c(Nc2ccccc2OC)n1 102%
COc1cccc(N/C=C/C(=O)c2ccc(C)cc2)c1 103%
CC(=O)Nc1ccc(-c2nc3ccccc3o2)cc1 99.6%
Cn1c(NCCCO)nc2c(c1=O)C1(CCCCC1)Cc1ccccc1-2 102%
NC(=O)c1ccnc2c(O)cccc12 98.8%
O=C(Nc1ccccc1)O/N=C1/CCCc2occc21 100%
COc1cc(OC)cc(C(=O)Nc2ccc(-c3nc4ccccc4o3)cc2)c1 103%
COc1ccc(-c2cc(C(F)(F)F)nc(S(C)(=O)=O)n2)cc1OC 99.6% and 103%
Nc1nc(NCCOCCO)nc(Nc2cccc(F)c2)c1[N+](=O)[O-] 102%
O=C(O)CCCCCNc1ncnc2ccc(Br)cc12 99.8%
Nc1ncnc(Nc2cc(Cl)cc(Cl)c2)c1[N+](=O)[O-] 102%
COc1ccccc1Nc1nc(NCC(C)C)nc(N)c1[N+](=O)[O-] 102%
COC1=C/C(=C/c2c(N)n3cc(C)sc3nc2=O)C=CC1=O 103%
COc1ccccc1Nc1nc(NCCCN(C)C)nc(N)c1[N+](=O)[O-] 99.1%
COc1cccc(N/C(C)=C/C(=O)c2ccc(Br)cc2)c1 101%
CCCCC(=O)NCCc1cc2c(OC)ccc(OC)c2[nH]c1=O 97.5%
Oc1c(I)cc(Cl)c2cccnc12 86%
COc1ccc(N/C=C/C(=O)c2ccc(Cl)cc2)cc1 102%
COc1ccccc1-c1cc(C(F)(F)F)nc(S(=O)(=O)CCCC(=O)NC(C)C)n1 94.4% and 99.1%
Nn1cnc2c(c1=O)C1(CCCCC1)Cc1ccccc1-2 101%
CSc1ccccc1OCc1cc(C(=O)N2CCN(C)C(c3ccccc3)C2)no1 (centres undefined) 101%
CCC(C)Nc1nc(N)c([N+](=O)[O-])c(Nc2cc(OC)ccc2OC)n1 (centres undefined) 96.5%
C[n+]1cccc2c(Br)ccc([O-])c21 101%
Oc1ccc(Cl)c2cccnc12 98%

Source: PubChem BioAssay AID504336 (NMMLSC, 2011)
